ALDH1A1 block – qHTS Assay for Inhibitors of Aldehyde Dehydrogenase 1 (ALDH1A1); 220,000 tested, 7.3% active; Aldehyde dehydrogenase 1A1 (Homo sapiens), P00352; Purified ALDH1A1, NADH fluorescence, propionaldehyde substrate; Potency, µM (doses to about 75.3 µM), hits mostly inhibitors; active means well fitted inhibition curve with a large enough effect, not every such curve was filed as active; inconclusive means small, poorly fitted or top-dose-only effect, or another doubt; inactive means no such curve, though single readings can be large or run the other way
IMPase inh – qHTS Assay for Identifying the Cell-Membrane Permeable IMPase Inhibitors; Inositol monophosphatase 1 (Rattus norvegicus), P97697; CHO-M1 cells, IP1 accumulation, HTRF TR-FRET ratio; inhibition (IP1 accumulation), % at 46.1 µM; 120,000 tested, under 10 active; AID 901, 2007; active means well fitted curve in the direction sought with a large enough effect in the signal ratio, not every such curve was filed as active; inconclusive means small, poorly fitted or top-dose-only effect, or a change in a side signal; inactive means no such curve, though single readings can be large or run the other way; the % refers to the signal ratio;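 further: cells stimulated with carbachol in lithium chloride buffer; higher means more IMPase inhibition seen as more IP1 and lower FRET ratio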
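In this qHTS, compounds (final up to 46 uM) act on CHO-M1 cells that are then activated through the M1 receptor with carbachol, in pH 7.4 buffer containing 50 mM LiCl, for 30 min. IP1 accumulation is quantified by the IP-One immunoassay.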
HPGD inh – qHTS Assay for Inhibitors of HPGD (15-Hydroxyprostaglandin Dehydrogenase). purified HPGD, NADH fluorescence kinetic, PGE2 substrate. Potency, µM, actives largely listed as inhibitors. 150,000 tested, 4.3% active. AID 894, 2007; active means well fitted inhibition curve with a large enough effect, not every such curve was filed as active; inconclusive means small, poorly fitted or top-dose-only effect, or another doubt; inactive means no such curve, though single readings can be large or run the other way
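NADH formation kinetics: reaction with 30 uM PGE2 and 1 mM NAD+ (final), 20 nM enzyme, Tris-HCl pH 8 with Tween 20, after 15 min compound preincubation at room temperature. Fluorescence change, last versus first of five reads.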
NPSR antagonist – qHTS Assay for Antagonists of the Neuropeptide S Receptor: cAMP Signal Transduction; CHO-NPSR cells, cAMP TR-FRET, antagonist mode; Q6W5P4; Potency, µM (doses to about 38.3 µM), usual class: inhibitors; 220,000 tested, 1% active; further: nearly all actives have a fitted effect of over 50% in size
ALOX12 inhib – qHTS Assay for Inhibitors of 12-hLO (12-human lipoxygenase). Polyunsaturated fatty acid lipoxygenase ALOX12 (Homo sapiens), P18054. purified 12-hLO, xylenol orange hydroperoxide absorbance. Potency, µM (doses to about 57.1 µM), hits mostly inhibitors. 150,000 tested, 0.12% active; further: nearly all actives have a fitted effect of over 55% in size
Target sequence (P18054 whole entry, looked up): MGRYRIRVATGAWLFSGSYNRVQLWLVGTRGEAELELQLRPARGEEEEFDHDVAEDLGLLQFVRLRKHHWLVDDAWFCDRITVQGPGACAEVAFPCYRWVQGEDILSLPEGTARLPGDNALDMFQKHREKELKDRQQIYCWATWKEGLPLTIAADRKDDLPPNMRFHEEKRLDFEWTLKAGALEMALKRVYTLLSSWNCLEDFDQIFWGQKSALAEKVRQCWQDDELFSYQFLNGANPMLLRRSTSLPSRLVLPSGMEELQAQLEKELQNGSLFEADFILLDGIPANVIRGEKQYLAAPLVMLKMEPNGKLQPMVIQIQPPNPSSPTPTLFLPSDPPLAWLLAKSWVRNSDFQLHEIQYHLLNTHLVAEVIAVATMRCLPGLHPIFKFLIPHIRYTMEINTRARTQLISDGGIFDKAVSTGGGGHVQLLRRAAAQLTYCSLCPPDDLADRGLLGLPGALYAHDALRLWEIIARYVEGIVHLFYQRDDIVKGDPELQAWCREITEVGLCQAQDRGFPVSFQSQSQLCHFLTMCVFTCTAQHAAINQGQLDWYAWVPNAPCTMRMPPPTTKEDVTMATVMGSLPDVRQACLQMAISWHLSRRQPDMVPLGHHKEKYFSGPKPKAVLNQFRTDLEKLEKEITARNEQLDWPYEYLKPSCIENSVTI
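150 nM 12hLO, 25 mM Hepes pH 7.0 + 0.01% Triton X-100; cpd preinc 15 min RT; 40 uM arachidonic acid, 30 min RT; Fe-XO 30 min; A573/A405 ratio as read-out.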
IMPase Li cell – qHTS Assay for Identifying the Cell-Membrane Permeable IMPase Inhibitors: Potentiation with Lithium | Potency, µM (titrated, usually from 59.4 µM), hits mostly inhibitors | CHO-M1 cells, IP1 TR-FRET (IP-One), carbachol + lithium | 210,000 tested, 0.35% active | AID 1457, 2008;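 further: IP1 builds up when IMPase is blocked and the TR-FRET signal falls; nearly all actives have a fitted effect of over 50% in size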
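CHO-M1, 2000 cells/well, 16–30 h culture; cpd + low Li+, 30 min 37C; lysis with d2-IP1/Eu-anti-IP1 Ab, 10 min RT; TR-FRET 665/620 ratio and 620 channel; AC50 via Hill.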
Each line names hits and unclear results; the compound was inactive in the other large screens; ! = not confirmed by another sample. An excerpt weighted towards active compounds, which were near 8.9% of everything screened. Unless noted, the call rests on the fitted dose curve; in most records, active means well fitted curve in the direction sought with a large enough effect; inconclusive means small, poorly fitted or top-dose-only effect, or another doubt; inactive means no such curve, though single readings can be large; an effect the other way counts as inactive or inconclusive.

CN(C)S(=O)(=O)c1ccc(S(=O)(=O)Nc2ccc3c(c2)oc2ccccc23)cc1	ALDH1A1 block 12.6µM
COC(=O)C1=C(C)N(CCc2c[nH]c3ccccc23)C(=O)C1	ALDH1A1 block inconclusive (no result: IMPase inh, HPGD inh, ALOX12 inhib)
Cc1c(C(=O)O)cccc1-c1ccc(/C=C2/NC(=O)N(c3ccccc3)C2=O)o1	ALDH1A1 block 5.6µM (no result: IMPase inh, HPGD inh, ALOX12 inhib)
CCC1(c2ccc(F)cc2)NC(=O)N(CC(=O)Nc2ccc(-c3nc4ccc(C)cc4s3)cc2)C1=O (stereo unspecified)	ALDH1A1 block inconclusive, HPGD inh inconclusive (no result: IMPase inh)
N#CC(c1ccc(Cl)nn1)c1ccc(Cl)cc1Cl (stereo unspecified)	ALDH1A1 block 6.3µM
CC(=O)n1nc2nc(C)cc(C)c2c1N	none
O=C1c2cccc(O)c2C(=O)c2c(O)cccc21	ALDH1A1 block inconclusive, HPGD inh 35µM! (no result: IMPase inh)
CCc1nnc(NC(=O)c2cccc(S(=O)(=O)N3CCc4ccccc43)c2)s1	none
CCSc1ccc(-c2ccco2)nn1	ALDH1A1 block inconclusive (no result: IMPase inh, HPGD inh, ALOX12 inhib)
CCOC(=O)C(NC(=O)NCc1ccc(OC)cc1)(OCC)C(F)(F)F (stereo unspecified)	none
C=CCn1c(CNC(=O)c2ccco2)nnc1SCC(=O)Nc1cccc(Br)c1	none
O=C(c1cc(-c2ccco2)on1)N1CCN(c2ccccc2)CC1	ALDH1A1 block 14µM
CC1=C(CO)C(=O)OC([C@@H](C)C2CC[C@H]3C4C[C@H]5O[C@]56[C@@H](O)C=CC(=O)[C@]6(C)C4CC[C@]23C)C1 (stereo partly specified)	NPSR antagonist 5.01µM (no result: ALDH1A1 block, IMPase inh, HPGD inh, ALOX12 inhib, IMPase Li cell)
CCc1cc2c(SCC(=O)NC3CCS(=O)(=O)C3)ncnc2s1 (stereo unspecified)	none (no result: IMPase inh, HPGD inh, ALOX12 inhib)
Cc1onc(-c2ccccc2Cl)c1C(=O)Nc1sc2c(c1C#N)CCC2	ALDH1A1 block inconclusive, HPGD inh inconclusive
COc1ccc(C(=O)NN=C(Cc2ccccc2)Cc2ccccc2)cc1OC	ALDH1A1 block inconclusive (no result: IMPase inh)
Cc1ccc(S(=O)(=O)NCc2c(-c3ccccc3)noc2C)cc1	ALDH1A1 block 3.98µM (no result: IMPase inh, HPGD inh, ALOX12 inhib, IMPase Li cell)
O=C(NCc1ccccc1)c1ccc2c(c1)C(=O)N(CC1CCCO1)C2=O (stereo unspecified)	ALDH1A1 block 5µM
C=CC(C1=CC(=O)C(OC)=CC1=O)c1ccccc1 (stereo unspecified)	ALDH1A1 block 22µM, HPGD inh inconclusive (no result: IMPase inh, NPSR antagonist)
COc1ccc(Cc2nn3c(Cn4nnc5ccccc54)nnc3s2)cc1	ALDH1A1 block 11µM, HPGD inh 22µM
CC(C)(C)[C@H]1C=C(C(=O)N2CCOCC2)O[C@@H](OCCCCO)C1	none (no result: IMPase inh, HPGD inh, ALOX12 inhib)
CC(C(=O)N1CCOCC1)(c1ccccc1)c1ccccc1	none
COc1ccc(C(=O)NC(=S)N2CCC(C)CC2)cc1	ALDH1A1 block inconclusive, HPGD inh 22.4µM
COc1ccc(S(=O)(=O)N2CCC(C(=O)N3CCCCCC3)CC2)cc1	ALDH1A1 block inconclusive, HPGD inh 15.8µM
O=C1SCC(c2ccccc2)=NN1Cc1ccccc1	ALDH1A1 block inconclusive (no result: IMPase inh)
Cc1sc(NC(=O)c2ccco2)c(C(c2cccnc2)N2CCC(C)CC2)c1C (stereo unspecified)	NPSR antagonist 13µM
COC(=O)c1cc(NC(=O)Cn2c(=O)cnc3ccccc32)cc(C(=O)OC)c1	ALDH1A1 block 0.35µM
CC1(C)CC(=O)C(C(c2ccc(F)cc2)C2C(=O)CC(C)(C)CC2=O)C(=O)C1	ALDH1A1 block inconclusive (no result: IMPase inh)
CC(=O)Nc1ccc(S(=O)(=O)CCC#N)cc1	IMPase inh inconclusive
c1coc(CN=C2NC(=NCc3ccco3)c3ccccc32)c1	ALDH1A1 block 25µM, NPSR antagonist inconclusive
COc1ccccc1NS(=O)(=O)c1ccc(O)c(C(=O)OCC(=O)N2CCc3ccccc32)c1	none (no result: ALDH1A1 block, IMPase inh, HPGD inh, ALOX12 inhib, IMPase Li cell)
COc1ccc(-n2c(C)cc(C(=O)CN3C(=O)NC4(CCCc5sccc54)C3=O)c2C)cc1 (stereo unspecified)	none (no result: IMPase inh)
O=C1C=C(Nc2ccc(O)cc2)C(=O)c2ccccc21	none (no result: IMPase inh, HPGD inh, ALOX12 inhib, IMPase Li cell)
CCOC(=O)C1=C(N)OC2=C(C(=O)CC(C)(C)C2)C1c1ccoc1 (stereo unspecified)	ALDH1A1 block 25µM
O=[N+]([O-])c1ccc2nc(CCCO)[nH]c2c1	none (no result: IMPase inh, HPGD inh, ALOX12 inhib)

Assay outcomes: PubChem, National Center for Advancing Translational Sciences (NCATS)
